Consider 18 compounds from PubChem BioAssay (EPA / NIEHS).

“And” between values parts separate entries of the source, which are not always exact repeats. Equal values may be shown once. More than one record can exist for a structure, and the calls need not agree. The source made the active and inactive calls. How the source made its calls: active means hit-call score of the fitted dose curve at least 0.9, where 1 is the maximum; inactive means score below 0.9.

Experiment [1] addresses Paired box protein Pax-6 (Homo sapiens) (UniProt P26367). The experiment in a line: ATG_Pax6_CIS: Attagene CIS-FACTORIAL HepG2 Assay for human Paired Box 6 (PAX6) (AID 2282956). The note with it: HepG2 CIS-FACTORIAL PAX6 reporter transcription, RNA readout; actives raise or lower the signal. The essentials: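 Read-out is reporter transcript level, measured by RT-PCR with fluorescent primer extension and capillary electrophoresis after 24 h dosing of transfected HepG2 cells. Activity in either direction fitted relative to DMSO control.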

Experiment [2] can be described thus: ATG_PXRE_CIS: Attagene CIS-FACTORIAL HepG2 Assay for human Pregnane X Receptor Element (PXRE) (AID 2282957). The note with it: HepG2 Attagene CIS-FACTORIAL PXRE reporter, mRNA; actives raise or lower the signal. The essentials:
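Fluorescent capillary electrophoresis of amplified reporter cDNA gave the signal, collected 24 h after dosing HepG2 cells that held transfected cis-element reporter constructs.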

The nature of experiment [3]: ATG_PPRE_CIS: Attagene CIS-FACTORIAL HepG2 Assay for human Peroxisome Proliferator-activated Response Element (PPRE) (AID 2282958). The note with it: HepG2 PPRE cis-element reporter, Attagene transcription factor profiling; actives raise or lower the signal. The essentials: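 PPRE activity in HepG2: transient cis-reporter transfection, 24 h compound incubation, reporter mRNA by RT-PCR and CE fluorescence; gain/loss fitted against DMSO.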

Experiment [4] in a line: ATG_RORE_CIS: Attagene CIS-FACTORIAL HepG2 Assay for human RAR-related Orphan Receptor Element (RORE) (AID 2282959). To be noted: HepG2 Attagene cis-factorial RORE reporter, mRNA; actives raise or lower the signal. The essentials:
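A 24-hour exposure of transfected HepG2 hepatoma cells precedes RNA isolation and reporter RT-PCR. Labeled products are digested with HpaI and resolved by capillary electrophoresis, with gain or loss of signal scored relative to DMSO.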

A short description of experiment [5]: ATG_Sox_CIS: Attagene CIS-FACTORIAL HepG2 Assay for human SRY-box transcription factor (SOX) (AID 2282960). The note with it: HepG2 Attagene cis-factorial SOX reporter, mRNA; actives raise or lower the signal. The essentials: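 HepG2, cis reporter units, 24 h exposure. Reporter mRNA: RT-PCR → FAM labelling → HpaI → CE fluorescence. Bidirectional fit vs DMSO.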

The target in experiment [6] is Transcription factor Sp1 (Homo sapiens) (UniProt P08047). Put plainly: ATG_Sp1_CIS: Attagene CIS-FACTORIAL HepG2 Assay for human Specificity Protein 1 (Sp1) (AID 2282961). The note with it: HepG2 Sp1 cis-reporter transcription, actives raise or lower the signal. The essentials:
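Liver-derived HepG2 cells, cis-element reporter library, 24 h treatment; RNA isolated, cDNA amplified with reporter-specific primers, FAM-labeled fragments sized on capillary analyzer. DMSO baseline, bidirectional curve fit.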

The nature of experiment [7]: ATG_SREBP_CIS: Attagene CIS-FACTORIAL HepG2 Assay for human Sterol Regulatory Element Binding (SREBP) (AID 2282962). The note with it: HepG2 Attagene cis-factorial SREBP reporter, mRNA; actives raise or lower the signal. The essentials:
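Endogenous SREBP activity read as cis-element-driven reporter transcript in transiently transfected HepG2, 24 h post-dosing; quantified via RT-PCR plus capillary electrophoresis of fluorescent fragments. Gain or loss of signal fitted relative to DMSO baseline.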

Experiment [8] has as its target Signal transducer and activator of transcription 3 (Homo sapiens) (UniProt P40763). The experiment in a line: ATG_STAT3_CIS: Attagene CIS-FACTORIAL HepG2 Assay for human Signal Transducer and Activator of Transcription 3 (STAT3) (AID 2282963). The note with it: HepG2, Attagene cis-factorial STAT3 reporter transcription; actives raise or lower the signal. The essentials:
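Cis-factorial format: endogenous transcription factors in HepG2 drive transfected reporter units. After 24 h treatment, reporter RNA was reverse-transcribed, amplified, FAM-labelled and HpaI-digested before CE analysis; activity scored in both directions against DMSO.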

Experiment [9] is described as follows: ATG_TA_CIS: Attagene CIS-FACTORIAL HepG2 Assay for human TA Basal Promoter (AID 2282964). To be noted: HepG2 Attagene CIS-factorial TA basal promoter reporter; actives raise or lower the signal. The essentials:
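Cis-factorial format in HepG2: reporters report endogenous factors, not chimeric Gal4 fusions. After 24 h treatment, reporter transcripts were measured by RT-PCR-capillary electrophoresis fluorescence, analysed bidirectionally versus DMSO.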

Experiment [10] can be described thus: ATG_TCF_b_cat_CIS: Attagene CIS-FACTORIAL HepG2 Assay for human T-Cell-Factor with beta-catenin (TCF/b-cat) (AID 2282965). To be noted: HepG2 TCF/beta-catenin cis-reporter transcription, actives raise or lower the signal. The essentials: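 Measured: reporter mRNA in HepG2 transiently transfected with cis-promoter reporter units, 24 h after chemical addition. Fitting was bidirectional, DMSO as negative control.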

Chain of Paired box protein Pax-6 (Homo sapiens) (P26367 whole entry, looked up): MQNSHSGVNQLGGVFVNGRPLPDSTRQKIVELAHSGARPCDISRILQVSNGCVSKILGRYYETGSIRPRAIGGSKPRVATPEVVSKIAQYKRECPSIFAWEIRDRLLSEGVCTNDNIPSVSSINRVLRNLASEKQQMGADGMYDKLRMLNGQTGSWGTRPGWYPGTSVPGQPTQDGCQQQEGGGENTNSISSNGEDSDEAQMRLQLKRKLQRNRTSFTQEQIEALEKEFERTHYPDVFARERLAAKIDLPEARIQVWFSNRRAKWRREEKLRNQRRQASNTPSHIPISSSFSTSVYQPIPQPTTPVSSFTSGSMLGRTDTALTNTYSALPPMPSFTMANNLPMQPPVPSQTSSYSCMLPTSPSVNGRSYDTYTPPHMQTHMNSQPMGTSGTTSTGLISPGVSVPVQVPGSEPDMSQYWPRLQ
Chain of Signal transducer and activator of transcription 3 (Homo sapiens) (P40763 whole entry, looked up): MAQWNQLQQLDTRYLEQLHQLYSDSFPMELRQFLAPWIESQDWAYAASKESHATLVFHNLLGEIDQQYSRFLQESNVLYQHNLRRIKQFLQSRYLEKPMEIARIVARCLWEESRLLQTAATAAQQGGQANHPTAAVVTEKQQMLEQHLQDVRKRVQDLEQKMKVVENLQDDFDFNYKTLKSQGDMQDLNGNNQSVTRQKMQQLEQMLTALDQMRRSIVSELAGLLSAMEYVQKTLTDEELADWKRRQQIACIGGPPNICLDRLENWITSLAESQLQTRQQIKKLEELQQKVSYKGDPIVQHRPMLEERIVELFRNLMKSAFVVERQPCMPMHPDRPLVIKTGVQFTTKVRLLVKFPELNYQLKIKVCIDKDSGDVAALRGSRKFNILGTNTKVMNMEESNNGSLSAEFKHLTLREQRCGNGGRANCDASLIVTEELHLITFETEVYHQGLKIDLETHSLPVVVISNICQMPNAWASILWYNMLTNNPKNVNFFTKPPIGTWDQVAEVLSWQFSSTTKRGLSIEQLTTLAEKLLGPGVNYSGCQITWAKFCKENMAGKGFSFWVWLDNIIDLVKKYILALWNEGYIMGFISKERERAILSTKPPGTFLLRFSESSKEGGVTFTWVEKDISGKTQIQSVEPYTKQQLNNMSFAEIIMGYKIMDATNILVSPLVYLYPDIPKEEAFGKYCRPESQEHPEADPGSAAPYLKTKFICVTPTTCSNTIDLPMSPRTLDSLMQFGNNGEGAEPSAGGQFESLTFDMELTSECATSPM
Chain of Transcription factor Sp1 (Homo sapiens) (P08047 whole entry, looked up, the tested form may be a part): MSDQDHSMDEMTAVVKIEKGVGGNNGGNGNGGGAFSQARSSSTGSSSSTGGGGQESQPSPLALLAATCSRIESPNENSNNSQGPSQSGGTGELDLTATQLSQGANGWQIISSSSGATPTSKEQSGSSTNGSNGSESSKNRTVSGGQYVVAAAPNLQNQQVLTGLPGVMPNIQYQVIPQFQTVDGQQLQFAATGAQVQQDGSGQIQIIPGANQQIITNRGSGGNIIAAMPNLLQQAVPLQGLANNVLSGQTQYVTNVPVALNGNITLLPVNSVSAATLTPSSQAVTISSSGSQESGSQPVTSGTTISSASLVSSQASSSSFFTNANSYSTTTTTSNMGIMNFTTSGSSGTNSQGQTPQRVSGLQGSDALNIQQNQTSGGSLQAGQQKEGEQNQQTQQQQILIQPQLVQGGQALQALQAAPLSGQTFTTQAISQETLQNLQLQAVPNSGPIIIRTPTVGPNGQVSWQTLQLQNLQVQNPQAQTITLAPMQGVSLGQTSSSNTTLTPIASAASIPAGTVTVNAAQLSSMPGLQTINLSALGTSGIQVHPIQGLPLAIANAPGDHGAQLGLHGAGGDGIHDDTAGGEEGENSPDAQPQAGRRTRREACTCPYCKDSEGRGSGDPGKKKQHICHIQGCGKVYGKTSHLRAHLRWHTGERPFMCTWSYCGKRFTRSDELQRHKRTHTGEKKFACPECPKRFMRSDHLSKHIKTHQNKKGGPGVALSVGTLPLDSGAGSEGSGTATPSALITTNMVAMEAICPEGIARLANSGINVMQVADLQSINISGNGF

Usually AC50 stands for the concentration at which the activity in the assay is half-maximal. Take `O=NN(c1ccccc1)c1ccccc1`: the compound was called inactive in [1], in experiment [3], in experiment [4], in experiment [5], in [6] and in experiment [7]. Besides, the compound was called inactive in [8], in experiment [9] and in experiment [10]. Besides, in experiment [2], the AC50 is 27.8 µM (active).
As for `Clc1ccc(Cl)cc1`, the outcome in experiment [1], in [2], in experiment [3], in [4], in [5] and in experiment [6] was inactive. In addition, the compound was classed as inactive in experiment [7], in experiment [8], in experiment [9] and in experiment [10].
For `Nn1cnnc1`, the call in [1], in experiment [2], in experiment [3], in [4], in experiment [5] and in [6] was inactive. For the same compound, the compound was called inactive in [7], in [8], in [9] and in [10].
In the case of `N#Cc1ccc(N(CC(N)=O)CC(F)(F)F)cc1C(F)(F)F`, the compound was called inactive in experiment [1], in experiment [2], in experiment [3], in experiment [4], in [5] and in [6]. Further, the call in experiment [7], in [8], in experiment [9] and in [10] was inactive.
Take `C=CC(N)=O`: the call in experiment [1], in experiment [4], in experiment [5], in experiment [6], in experiment [7] and in experiment [8] was inactive. The result in experiment [9] and in experiment [10] was inactive. Also, in experiment [2], the AC50 is 34 µM (active).
Take `CC(C)(O)C(=O)Nc1ccc([N+](=O)[O-])c(C(F)(F)F)c1`: the AC50 in [1] is 48.9 µM (active); in experiment [2] it was 20.9 µM (active) [middle of 4 runs]. Moreover, the compound was called inactive in experiment [1], in experiment [4], in experiment [5], in experiment [6], in experiment [7] and in experiment [8]. The result in experiment [9] and in [10] was inactive.
For the compound `Cc1ccccc1O`, the call in experiment [1], in experiment [2], in experiment [3], in [4], in experiment [5] and in experiment [6] was inactive. In addition, the outcome in experiment [7], in experiment [8], in experiment [9] and in [10] was inactive.
For `C[C@]12CCC(=O)C=C1CC[C@@H]1[C@@H]2CC[C@@]2(C)[C@H]1CC[C@]2(C)O`, the result in experiment [1], in [3], in experiment [4], in [5], in experiment [6] and in experiment [7] was inactive. The call in experiment [8], in [9] and in experiment [10] was inactive. In addition, the AC50 in [7] was 57.5 µM (active) and 45.9 µM (active) and 62.4 µM (active); in [10], 55.7 µM (active) and 15.9 µM (active).
Consider `NS(=O)(=O)C(F)(F)C(F)(F)C(F)(F)C(F)(F)C(F)(F)C(F)(F)C(F)(F)C(F)(F)F`, for which the half-maximal activity concentration (AC50) was 246 µM (active) in experiment [2]; 38.7 µM (active) and 25.8 µM (active) in [3]; 78 µM (active) in experiment [4]; 83.8 µM (active) in experiment [5]; 24.4 µM (active) and 38.7 µM (active) and 27.6 µM (active) in experiment [6]; 38.9 µM (active) and 50 µM (active) in experiment [7]. For the same compound, the AC50 in [10] was 150 µM (active). Also, the call in experiment [2], in [3], in [4], in [5], in [7] and in experiment [8] was inactive. Besides, the compound was classed as inactive in experiment [9] and in experiment [10].
In the case of `Cc1cccc(C)c1N`, the outcome in experiment [1], in [2], in experiment [3], in [4], in experiment [5] and in experiment [6] was inactive. Moreover, the call in experiment [7], in experiment [8], in experiment [9] and in experiment [10] was inactive.
Regarding `CC(C)(c1ccccc1)c1ccc(O)cc1`, the AC50 was 52.3 µM (active) and 39.5 µM (active) in experiment [1]; 2.59 µM (active) [middle of 4 runs] in [2]; 22.6 µM (active) and 33.4 µM (active) in experiment [3]; 48.9 µM (active) in [4]; 50.8 µM (active) in experiment [5]; 51.9 µM (active) and 53.1 µM (active) in [6]. For the same compound, the AC50 was 55.9 µM (active) and 54.6 µM (active) in experiment [8]; 54 µM (active) in experiment [9]; 39.9 µM (active) and 54.5 µM (active) in experiment [10]. For the same compound, the call in [1], in experiment [3], in experiment [4], in experiment [5], in [6] and in experiment [7] was inactive. For the same compound, the compound was called inactive in experiment [8], in [9] and in experiment [10].
Consider `CC(C)C(=O)OCC(C)(C)C(OC(=O)C(C)C)C(C)C` (stereo not drawn), for which the compound was called inactive in experiment [1], in [3], in experiment [4], in experiment [5], in [6] and in experiment [7]. For the same compound, the result in [8], in experiment [9] and in experiment [10] was inactive. Besides, the AC50 in experiment [2] was 26.7 µM (active).
With `c1ccc(-c2ccccc2)cc1`, the compound was called inactive in experiment [1], in experiment [2], in experiment [3], in [4], in experiment [5] and in experiment [6]. Moreover, the call in experiment [7], in experiment [8], in experiment [9] and in [10] was inactive.
As to `CCOC(=O)C(O)(c1ccc(Cl)cc1)c1ccc(Cl)cc1`, the call in experiment [1], in experiment [3], in experiment [4], in experiment [5], in [6] and in experiment [7] was inactive. Also, the compound was classed as inactive in experiment [8], in [9] and in [10]. Also, the AC50 in [2] is 3.33 µM (active).
As to `Clc1ccc(C(Cl)(Cl)Cl)cc1`, the outcome in [1], in experiment [2], in experiment [4], in experiment [5], in [6] and in [7] was inactive. Also, the outcome in experiment [8], in experiment [9] and in experiment [10] was inactive.
Regarding `Cc1ccc(O)c(C)c1`, the compound was classed as inactive in experiment [2], in experiment [3], in [4], in experiment [5], in [6] and in experiment [7]. Further, the compound was classed as inactive in [8] and in experiment [9]. In addition, in [10], the half-maximal activity concentration (AC50) was 168 µM (active).
For the compound `O=C(O)C(F)(F)C(F)(F)C(F)(F)C(F)(F)C(F)(F)F`, the compound was called inactive in [2], in experiment [3], in experiment [4], in experiment [5], in experiment [6] and in experiment [7]. Further, the outcome in experiment [8], in experiment [9] and in experiment [10] was inactive.
With `O=C(O)C(F)(F)C(F)(F)C(F)(F)C(F)(F)C(F)(F)C(F)(F)C(F)(F)C(F)(F)C(F)(F)F`, the concentration at half-maximal activity (AC50) in experiment [2] is 57.5 µM (active); in experiment [3], 47.5 µM (active) and 14.8 µM (active); in [4] it was 50.5 µM (active) and 32.8 µM (active); in [5], 33.4 µM (active); in experiment [10], 45 µM (active) and 35.7 µM (active) and 14.7 µM (active). For the same compound, the compound was called inactive in experiment [2], in [3], in [4], in [5], in experiment [6] and in [7]. Moreover, the compound was called inactive in experiment [8] and in experiment [9].
